The values that follow come from PubChem BioAssay.

The nature of experiment [1]: reducers of endogenous Her2 protein level, primary screen, SKBR3 breast tumor cells, AlphaScreen, ATP viability (AID 461;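 active means Her2 level under about 52% in both replicate screens, with viability over 70% of control, limit read from the data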;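 on Her2 level: lower value means less Her2 protein in the cells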;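 on viability: percent of carrier control wells set as 100% viability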). As to conditions: 18-24 h, measured here: SKBR3 viability, ATP luminescence, at 10 µM. (In general: Alpha assays give light when donor and acceptor beads are brought close together.)
The target in experiment [2] is Receptor tyrosine-protein kinase erbB-2 (Homo sapiens) (UniProt P04626). The description is as above. As to conditions: 18-24 h, at 10 µM, stronger effect = lower value.
Sequence of Receptor tyrosine-protein kinase erbB-2 (Homo sapiens) (P04626 whole entry, looked up): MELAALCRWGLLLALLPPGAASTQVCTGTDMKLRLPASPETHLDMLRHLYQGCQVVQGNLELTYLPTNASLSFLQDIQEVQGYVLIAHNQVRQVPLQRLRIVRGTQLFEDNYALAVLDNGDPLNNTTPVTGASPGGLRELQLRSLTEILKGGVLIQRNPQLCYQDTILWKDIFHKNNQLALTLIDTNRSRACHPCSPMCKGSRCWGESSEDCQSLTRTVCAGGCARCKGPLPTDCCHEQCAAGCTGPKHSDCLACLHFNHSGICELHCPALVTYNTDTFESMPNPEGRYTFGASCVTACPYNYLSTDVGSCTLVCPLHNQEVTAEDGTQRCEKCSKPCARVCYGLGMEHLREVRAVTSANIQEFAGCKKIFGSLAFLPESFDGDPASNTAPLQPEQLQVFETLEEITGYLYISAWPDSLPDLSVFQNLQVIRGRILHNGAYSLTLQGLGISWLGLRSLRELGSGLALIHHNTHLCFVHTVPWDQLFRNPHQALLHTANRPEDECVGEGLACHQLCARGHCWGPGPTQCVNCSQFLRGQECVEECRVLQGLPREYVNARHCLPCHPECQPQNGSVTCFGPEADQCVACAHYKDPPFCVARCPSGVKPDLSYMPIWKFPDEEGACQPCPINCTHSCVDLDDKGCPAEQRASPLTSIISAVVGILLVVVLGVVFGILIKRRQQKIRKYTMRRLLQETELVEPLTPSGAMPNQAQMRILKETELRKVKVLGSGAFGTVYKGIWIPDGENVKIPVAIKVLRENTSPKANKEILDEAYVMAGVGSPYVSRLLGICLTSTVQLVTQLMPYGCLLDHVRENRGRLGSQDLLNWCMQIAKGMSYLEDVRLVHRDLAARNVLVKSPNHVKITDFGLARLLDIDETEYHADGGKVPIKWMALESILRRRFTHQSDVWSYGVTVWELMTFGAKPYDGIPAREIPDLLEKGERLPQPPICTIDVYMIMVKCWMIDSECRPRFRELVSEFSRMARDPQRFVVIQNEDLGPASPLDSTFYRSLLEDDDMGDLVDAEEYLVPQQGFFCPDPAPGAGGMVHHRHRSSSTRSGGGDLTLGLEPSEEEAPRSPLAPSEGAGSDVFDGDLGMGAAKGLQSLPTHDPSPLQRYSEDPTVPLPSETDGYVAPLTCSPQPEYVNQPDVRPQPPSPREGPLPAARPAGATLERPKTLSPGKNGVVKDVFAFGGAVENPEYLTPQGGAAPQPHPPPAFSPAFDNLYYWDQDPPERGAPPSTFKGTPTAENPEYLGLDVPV
The nature of experiment [3]: SK-BR-3 cell growth inhibitors, pilot screen, 24 h, human (AID 572;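 active means viability at or below 10% of carrier control in both of two separate runs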;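 further: compound exposure lasted between 18 and 24 h rather than exactly 24 h; 100% = carrier-treated control wells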). As to conditions: SK-BR-3 viability, CellTiter-Glo luminescence, at 10 µM, stronger effect = lower value. Background: In ATP-based viability assays light output follows the ATP content of the culture.
Experiment [4] is described as follows: HUVEC growth inhibition – cell-based, human, primary screen (AID 575;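 active means viability at or below 30% in both replicate assays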;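 further: 100% = median of untreated cell wells with 0.1% DMSO on each plate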). The following applies: HUVEC proliferation, CellTiter-Glo luminescence, 72 h; at 10 µM; stronger effect = lower value.
The nature of experiment [5]: growth inhibitors of H69AR lung tumor, primary screen, human, duplicate replicates (AID 580;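 active means viability at or under a set limit in both replicates, limit being median viability minus 3 SD, cut at about 48% in these data, passing the limit was not always enough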;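 further: 100% = mean luminescence of untreated wells and 0% = no signal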). The following applies: H69AR lung tumor cells viability, ATP luminescence, 72 h; at 10 µM; stronger effect = lower value.
Experiment [6] can be described thus: reversal of MRP1-mediated doxorubicin resistance, pilot screen, H69AR cells, doxorubicin co-treatment (AID 601;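 active means viability loss from added drug above about 55%, and viability with drug at most 40%, in both replicates, limit read from the data, passing the limit was not always enough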). As to conditions: CellTiter-Glo, 72 h, at 10 µM; for differential viability (reversal): stronger effect = higher value.
Experiment [7] is described as follows: 384-well plate pilot, post-Golgi transport modulator project, inhibition of yeast transport mutant growth (AID 636; in the data active means inhibition above about 31%). As to conditions: absorbance 615 nm, about 18 h, stronger effect = higher value.
The nature of experiment [8]: growth suppression of yeast trafficking mutant, preliminary HTS, modulators of trafficking downstream of Golgi apparatus project, 1536-format plate, OD 615 nm (AID 637; in the data active means inhibition above about 30%). As to conditions: yeast transport mutant growth, absorbance 615 nm, 18 h; stronger effect = higher value.
The nature of experiment [9]: OD615 S. cerevisiae growth inhibition, permissive medium, pilot counter-assay, permissive growth control for S. cerevisiae lifespan shortening project (AID 705). As to conditions: OD615, 24 h, at 10 µM, stronger effect = higher value.
The nature of experiment [10]: Restrictive medium S. cerevisiae growth inhibition, OD615, pilot screen of yeast lifespan reduction project, restrictive growth control (AID 706;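 active means growth inhibition above a set limit, 3 SD over mean compound inhibition, in both replicates, cut at about 43% in these data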;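 further: modified DeaD lifespan yeast strain shifted to restrictive glucose medium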). As to conditions: OD615, 48 h, at 10 µM, stronger effect = higher value.
Experiment [11] is described as follows: viability gain of MRP-1-high H69AR cells under doxorubicin, pilot screen, MRP-1 activator project, CellTiter-Glo, duplicate (AID 807;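 active means viability increase at or above a cutoff of the median across tested compounds plus 3 SD, cut at about 8.5% in these data, passing the limit was not always enough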;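 further: compound pretreatment 18-22 h then 72 h combined with doxorubicin; 0% = doxorubicin alone and 100% = vehicle without doxorubicin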). The following applies: H69AR viability with doxorubicin, CellTiter-Glo luminescence; at 10 µM; stronger effect = higher value.
Experiment [12] in a line: growth suppression of beta-catenin knockout HCT116, pilot screen, human colon tumor cells (AID 823;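 active means cell viability at or below a set limit in both duplicate runs, the limit being the all-compound median minus 4 SD, cut at about 23% in these data, passing the limit was not always enough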;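 further: 0% = wells killed by 20 µM Hyamine and 100% = untreated DMSO cell wells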). The following applies: CellTiter-Glo, 60 h, at 10 µM, stronger effect = lower value.
Experiment [13] can be described thus: growth suppression of PTEN-deleted HCT116, pilot screen, cell-based, HCT116 clonal line, CellTiter-Glo (AID 824;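 active means viability at or below 27.92% in each of two runs, the all-compound median minus 4 SD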;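 further: 0% = 20 µM Hyamine control and 100% = vehicle cell control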). The following applies: 60 h, at 10 µM, stronger effect = lower value.
Experiment [14] is described as follows: inhibitors of the yeast RAM network, pilot screen, dse1pr::URA3 reporter, 5-FOA selection (AID 869;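 active means inhibition over a set limit, the all-compound mean plus 3 SD, in both replicate runs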;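 further: 0% = DMSO wells with no growth and 100% = 10 µM 1-NA-PP1 with full growth; RAM network block rescues cells from 5-FOA so hits raise OD615 growth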). The following applies: S. cerevisiae dse1pr::URA3 5-FOA growth, OD615, 2 d; at 10 µM; stronger effect = higher value; strain carries analog-sensitive mutant Cbk1 kinase.
Experiment [15] in a line: RAM signaling pathway blockade in yeast – S. cerevisiae, Pdr1DBD-CYC8 efflux-inhibited sensitized strain, primary screen (AID 1298;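 active means RAM network inhibition above 8.4% in each of two replicates, 3 SD over the compound average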;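 further: 0% = DMSO untreated cells without growth and 100% = 10 µM 1-NA-PP1 full growth; higher means more yeast growth rescued from 5-FOA killing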). As to conditions: S. cerevisiae cbk1-as DSE1-URA3 strain, 5-FOA growth OD615, 2 d; at 50 µM; stronger effect = higher value.
The mark [16] stands for this setting: H69AR cells + 2 uM doxorubicin, measured here: viability with 2 uM doxorubicin, stronger effect = lower value.
[17] abbreviates: H69AR cells, compound alone cytotoxicity.

As usually defined, the viability is a read-out of living cells in per cent, often relative to untreated cells. In general, inhibition refers to the change of the read-out against control, counted positive when it falls.

Results filed as inconclusive are left out. The source made the active and inactive calls.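 How the source made its calls, unless noted: active means growth inhibition above 25% in both replicates, a cutoff set 3 SD above the mean; inconclusive means above 25% in only one replicate; inactive means the rest.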

As for `COc1ccc(N2CCN(Cc3nc4c(c(=O)n(C)c(=O)n4C)n3Cc3ccccc3C)CC2)cc1`, the viability was 92.5% in experiment [1]; 92.5% (inactive) in experiment [3]; 94.5% (inactive) in experiment [4]; 80% (inactive) in experiment [5]; 54.9% in [6] (setting [16]); 80% in [6] (setting [17]). The viability in experiment [12] is 90.7% (inactive); in experiment [13] it was 77.6% (inactive). Further, the Her2 level in experiment [2] was 81% (inactive). Moreover, the differential viability (reversal) in experiment [6] (H69AR cells + 2 uM doxorubicin) is 25.1% (inactive). Moreover, the inhibition in [7] is -2.4% (inactive); in experiment [8], -2% (inactive); in experiment [14], 1.29% (inactive). Besides, the growth inhibition in [9] is -12.5% (inactive); in [10] it was -24.9% (inactive). The viability increase in experiment [11] was -4.52% (inactive). Besides, in [15], the RAM network inhibition is -0.26% (inactive).
As to `CC(CCC(=O)Nc1nncs1)C(=O)O` (configuration not stated), the viability in [1] was 124%; in [3] it was 124% (inactive); in [4] it was 101% (inactive); in [5], 85.9% (inactive); in [6] (setting [16]) it was 86.6%; in [6] (setting [17]) it was 85.9%. Besides, the viability in experiment [12] was 108% (inactive); in experiment [13] it was 95.9% (inactive). Further, the Her2 level in experiment [2] is 110% (inactive). Further, the differential viability (reversal) in experiment [6] (H69AR cells + 2 uM doxorubicin) is -0.74% (inactive). Further, the inhibition in [7] is -3.2% (inactive); in experiment [8], 8.33% (inactive); in experiment [14] it was 0.135% (inactive). Also, the growth inhibition in [9] is -8.12% (inactive); in [10], -5.29% (inactive). Also, in [11], the viability increase is 0.04% (inactive). Further, the RAM network inhibition in experiment [15] is -0.05% (inactive).
As for `O=C(CC1(O)C(=O)Nc2ccccc21)c1ccc2c(c1)OCO2` (configuration not stated), the viability in experiment [1] is 104%; in experiment [3], 104% (inactive); in experiment [4], 87.5% (inactive); in experiment [5], 76.3% (inactive); in [6] (setting [16]), 88.5%; in experiment [6] (setting [17]) it was 76.3%. The viability in [12] is 97.2% (inactive); in experiment [13], 96.5% (inactive). Also, in experiment [2], the Her2 level is 93.5% (inactive). Moreover, in [6] (H69AR cells + 2 uM doxorubicin), the differential viability (reversal) is -12.3% (inactive). The figures for the inhibition in experiment [7], in experiment [8] and in [14] were 0.78% (inactive), -3% (inactive) and 2.9% (inactive), respectively. For the same compound, the growth inhibition is -7.81% (inactive) in experiment [9] and -21.3% (inactive) in [10]. Moreover, in experiment [11], the viability increase is -2.13% (inactive). Besides, the RAM network inhibition in experiment [15] is 4.82% (inactive).
As to `CCCc1cc(=O)oc2c(C)c3occ(C)c3cc12`, the viability in [1] was 112%; in [3], 112% (inactive); in experiment [4] it was 64.8% (inactive); in experiment [5] it was 98.2% (inactive); in experiment [6] (setting [16]), 93.3%; in experiment [6] (setting [17]), 98.2%. Moreover, the viability is 77.4% (inactive) in [12] and 79.5% (inactive) in experiment [13]. For the same compound, the Her2 level in experiment [2] is 99.5% (inactive). The differential viability (reversal) in experiment [6] (H69AR cells + 2 uM doxorubicin) was 4.94% (inactive). For the same compound, the inhibition in experiment [7] is -0.68% (inactive); in experiment [8] it was -3.02% (inactive); in experiment [14], 3.16% (inactive). For the same compound, the figures for the growth inhibition in experiment [9] and in [10] were -2.79% (inactive) and 0.83% (inactive), respectively. Besides, the viability increase in [11] is -4.59% (inactive). In addition, the RAM network inhibition in experiment [15] was 3.02% (inactive).
As for `CC(C)(C)NC(=O)CSc1nnc(-c2ccccn2)n1-c1ccccc1`, the viability was 98.5% in experiment [1]; 98.5% (inactive) in experiment [3]; 105% (inactive) in experiment [4]; 91.9% (inactive) in experiment [5]; 91.9% in experiment [6] (setting [16]); 91.9% in experiment [6] (setting [17]). In addition, the viability was 100% (inactive) in experiment [12] and 92.9% (inactive) in [13]. For the same compound, in [2], the Her2 level was 126% (inactive). Besides, the differential viability (reversal) in experiment [6] (H69AR cells + 2 uM doxorubicin) is 0.06% (inactive). The results for the inhibition in experiment [7], in experiment [8] and in experiment [14] were -5.2% (inactive), -3% (inactive) and 0.43% (inactive), respectively. In addition, the values for the growth inhibition in experiment [9] and in experiment [10] were -14% (inactive) and -6.57% (inactive), respectively. In addition, in experiment [11], the viability increase was -0.63% (inactive). Also, in experiment [15], the RAM network inhibition is 1.1% (inactive).
Consider `CC1CCN(C(=O)Cn2cc3c(n2)CCCC3)CC1`, for which the viability in experiment [1] was 97%; in experiment [3], 97% (inactive); in experiment [4], 97.1% (inactive); in [5], 96.4% (inactive); in [6] (setting [16]) it was 101%; in experiment [6] (setting [17]), 96.4%. Moreover, the figures for the viability in [12] and in experiment [13] were 100% (inactive) and 99.9% (inactive), respectively. Moreover, in [2], the Her2 level was 116% (inactive). Further, the differential viability (reversal) in experiment [6] (H69AR cells + 2 uM doxorubicin) was -4.43% (inactive). Moreover, the inhibition in experiment [7] is 6.67% (inactive); in [8], -4.5% (inactive); in [14], 0.615% (inactive). In addition, the results for the growth inhibition in experiment [9] and in experiment [10] were -7.6% (inactive) and -2.46% (inactive), respectively. The viability increase in [11] is 0.91% (inactive). Further, the RAM network inhibition in [15] is 3.48% (inactive).
